From ChEMBL document CHEMBL1961873, “Compounds: GSK PKIS; Assays: Nanosyn kinase panel” (2012) come the findings set out here.

Experiment [1] concerns the target 5'-AMP-activated protein kinase catalytic subunit alpha-2 (Homo sapiens) (UniProt P54646). Particulars: at 1 µM.
Experiment [2] has as its target T1, NUAK family SNF1-like kinase 1 (Homo sapiens) (UniProt O60285).
T1 sequence (whole entry): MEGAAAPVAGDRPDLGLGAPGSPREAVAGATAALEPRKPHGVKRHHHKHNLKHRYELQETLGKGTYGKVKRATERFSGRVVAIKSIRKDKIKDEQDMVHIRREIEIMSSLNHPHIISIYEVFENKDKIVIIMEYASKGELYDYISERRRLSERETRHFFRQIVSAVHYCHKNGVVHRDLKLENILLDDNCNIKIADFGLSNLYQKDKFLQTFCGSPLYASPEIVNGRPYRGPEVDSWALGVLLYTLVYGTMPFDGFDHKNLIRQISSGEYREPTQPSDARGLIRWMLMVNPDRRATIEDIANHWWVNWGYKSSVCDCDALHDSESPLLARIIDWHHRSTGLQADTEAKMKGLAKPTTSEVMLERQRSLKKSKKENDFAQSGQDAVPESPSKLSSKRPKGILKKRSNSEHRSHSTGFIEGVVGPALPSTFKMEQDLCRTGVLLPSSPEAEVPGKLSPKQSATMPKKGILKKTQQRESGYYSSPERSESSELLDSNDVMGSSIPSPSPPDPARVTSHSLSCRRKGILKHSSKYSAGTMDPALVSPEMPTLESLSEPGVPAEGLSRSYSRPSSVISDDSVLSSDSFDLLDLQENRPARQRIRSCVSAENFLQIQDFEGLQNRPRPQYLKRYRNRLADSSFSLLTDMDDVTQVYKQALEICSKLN
Particulars: at 0.1 µM.

The target of experiment [3] is T1, NUAK family SNF1-like kinase 1 (Homo sapiens). Particulars: at 1 µM.
For experiment [4], the target named is T2, Serine/threonine-protein kinase BRSK1 (Homo sapiens) (UniProt Q8TDC3).
T2 sequence (whole entry): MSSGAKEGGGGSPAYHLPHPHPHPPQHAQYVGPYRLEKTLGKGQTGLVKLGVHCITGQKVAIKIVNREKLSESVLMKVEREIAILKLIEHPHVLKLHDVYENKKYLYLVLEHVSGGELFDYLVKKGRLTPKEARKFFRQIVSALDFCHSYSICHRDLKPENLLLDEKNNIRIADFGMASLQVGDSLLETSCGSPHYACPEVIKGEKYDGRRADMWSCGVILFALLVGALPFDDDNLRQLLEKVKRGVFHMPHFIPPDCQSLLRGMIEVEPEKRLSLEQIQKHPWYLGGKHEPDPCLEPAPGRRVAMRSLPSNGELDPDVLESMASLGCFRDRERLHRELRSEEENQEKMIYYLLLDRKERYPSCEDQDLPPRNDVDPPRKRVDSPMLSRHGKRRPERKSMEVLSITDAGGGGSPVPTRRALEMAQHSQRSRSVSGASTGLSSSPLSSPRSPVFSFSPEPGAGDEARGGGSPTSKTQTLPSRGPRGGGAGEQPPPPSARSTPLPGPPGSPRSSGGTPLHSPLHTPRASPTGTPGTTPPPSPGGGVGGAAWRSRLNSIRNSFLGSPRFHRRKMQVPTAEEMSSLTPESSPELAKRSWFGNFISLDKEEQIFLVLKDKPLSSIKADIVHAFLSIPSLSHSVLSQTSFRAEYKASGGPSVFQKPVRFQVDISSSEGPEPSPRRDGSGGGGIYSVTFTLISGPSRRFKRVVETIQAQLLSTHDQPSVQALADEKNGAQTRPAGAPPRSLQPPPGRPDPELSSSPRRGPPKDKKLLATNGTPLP
Particulars: at 0.1 µM.

The target of experiment [5] is T2, Serine/threonine-protein kinase BRSK1 (Homo sapiens). Particulars: at 1 µM.
Experiment [6] concerns the target T3, Serine/threonine-protein kinase BRSK2 (Homo sapiens) (UniProt Q8IWQ3).
T3 sequence (whole entry): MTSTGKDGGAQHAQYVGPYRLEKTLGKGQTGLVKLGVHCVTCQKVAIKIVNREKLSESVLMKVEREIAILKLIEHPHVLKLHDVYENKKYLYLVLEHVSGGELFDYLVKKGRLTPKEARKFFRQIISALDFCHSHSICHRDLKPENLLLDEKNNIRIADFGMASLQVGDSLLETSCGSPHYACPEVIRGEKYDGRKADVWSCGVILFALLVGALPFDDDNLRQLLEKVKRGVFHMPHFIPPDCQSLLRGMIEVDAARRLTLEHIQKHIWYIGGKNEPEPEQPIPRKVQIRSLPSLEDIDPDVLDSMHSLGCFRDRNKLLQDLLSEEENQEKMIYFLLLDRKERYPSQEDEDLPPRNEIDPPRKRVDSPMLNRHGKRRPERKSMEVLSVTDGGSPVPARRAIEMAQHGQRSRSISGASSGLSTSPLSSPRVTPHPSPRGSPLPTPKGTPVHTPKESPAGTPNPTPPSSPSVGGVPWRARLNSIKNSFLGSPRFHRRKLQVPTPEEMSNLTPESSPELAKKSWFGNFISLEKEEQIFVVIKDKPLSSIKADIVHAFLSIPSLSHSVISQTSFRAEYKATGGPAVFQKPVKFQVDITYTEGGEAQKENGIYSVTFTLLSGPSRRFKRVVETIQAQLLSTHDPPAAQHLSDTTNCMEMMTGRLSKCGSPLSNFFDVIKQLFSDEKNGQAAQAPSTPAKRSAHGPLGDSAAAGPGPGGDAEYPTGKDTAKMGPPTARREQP
Particulars: at 0.1 µM.

For experiment [7], the target named is T3, Serine/threonine-protein kinase BRSK2 (Homo sapiens). Particulars: at 1 µM.
Experiment [8] addresses Calcium/calmodulin-dependent protein kinase type 1D (Homo sapiens) (UniProt Q8IU85). Particulars: at 0.1 µM.
Experiment [9] has the same target. Particulars: at 1 µM.
Experiment [10] concerns the target Calcium/calmodulin-dependent protein kinase type II subunit alpha (Homo sapiens) (UniProt Q9UQM7). Particulars: at 0.1 µM.
The target is the same in experiment [11]. Particulars: at 1 µM.
Experiment [12] deals with Calcium/calmodulin-dependent protein kinase type II subunit delta (Homo sapiens) (UniProt Q13557). Particulars: at 0.1 µM.
Sequence of Calcium/calmodulin-dependent protein kinase type II subunit delta (Homo sapiens) (Q13557 whole entry): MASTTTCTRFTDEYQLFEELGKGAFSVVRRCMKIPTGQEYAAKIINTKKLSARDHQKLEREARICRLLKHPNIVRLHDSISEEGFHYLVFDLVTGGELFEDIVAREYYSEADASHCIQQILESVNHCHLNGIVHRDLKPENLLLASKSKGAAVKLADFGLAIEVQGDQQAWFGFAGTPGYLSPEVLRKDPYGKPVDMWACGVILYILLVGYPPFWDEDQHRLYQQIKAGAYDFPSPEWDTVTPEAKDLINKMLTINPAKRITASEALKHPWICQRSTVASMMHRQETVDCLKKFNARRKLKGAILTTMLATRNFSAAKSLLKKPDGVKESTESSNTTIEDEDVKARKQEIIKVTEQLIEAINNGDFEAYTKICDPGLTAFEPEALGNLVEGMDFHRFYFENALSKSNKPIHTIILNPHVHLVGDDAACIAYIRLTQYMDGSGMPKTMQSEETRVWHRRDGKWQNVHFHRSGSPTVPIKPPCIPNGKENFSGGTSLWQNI
Experiment [13] has the same target. Particulars: at 1 µM.
Experiment [14] deals with T4, Calcium/calmodulin-dependent protein kinase type IV (Homo sapiens) (UniProt Q16566).
T4 sequence (whole entry): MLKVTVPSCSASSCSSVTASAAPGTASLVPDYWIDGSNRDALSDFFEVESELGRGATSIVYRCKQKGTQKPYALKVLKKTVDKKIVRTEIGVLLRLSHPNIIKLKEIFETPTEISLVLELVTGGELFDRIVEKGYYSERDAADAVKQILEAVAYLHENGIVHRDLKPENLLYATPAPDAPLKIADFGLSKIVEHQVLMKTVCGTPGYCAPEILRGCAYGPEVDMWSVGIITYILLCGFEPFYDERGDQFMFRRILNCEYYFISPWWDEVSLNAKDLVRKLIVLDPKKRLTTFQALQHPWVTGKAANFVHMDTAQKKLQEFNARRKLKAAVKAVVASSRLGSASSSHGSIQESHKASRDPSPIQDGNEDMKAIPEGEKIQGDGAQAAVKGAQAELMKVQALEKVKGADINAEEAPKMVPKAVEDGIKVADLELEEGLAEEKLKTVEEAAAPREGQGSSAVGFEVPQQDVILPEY
Particulars: at 0.1 µM.

Experiment [15] deals with T4, Calcium/calmodulin-dependent protein kinase type IV (Homo sapiens). Particulars: at 1 µM.
The target of experiment [16] is T5, Serine/threonine-protein kinase Chk1 (Homo sapiens) (UniProt O14757).
T5 sequence (whole entry): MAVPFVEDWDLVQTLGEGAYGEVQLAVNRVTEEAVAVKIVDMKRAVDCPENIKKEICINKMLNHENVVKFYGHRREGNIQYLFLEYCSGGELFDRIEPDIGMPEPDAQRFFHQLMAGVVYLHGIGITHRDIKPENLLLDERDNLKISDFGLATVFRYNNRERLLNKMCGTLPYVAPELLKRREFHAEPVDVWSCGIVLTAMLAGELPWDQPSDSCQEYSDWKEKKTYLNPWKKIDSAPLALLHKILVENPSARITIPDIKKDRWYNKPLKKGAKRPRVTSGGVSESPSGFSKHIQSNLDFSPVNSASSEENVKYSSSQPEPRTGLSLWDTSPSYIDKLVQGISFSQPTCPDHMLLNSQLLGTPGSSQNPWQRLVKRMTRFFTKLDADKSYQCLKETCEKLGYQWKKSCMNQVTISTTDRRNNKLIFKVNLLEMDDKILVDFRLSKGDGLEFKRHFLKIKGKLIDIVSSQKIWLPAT
Particulars: at 0.1 µM.

Experiment [17] concerns the target T5, Serine/threonine-protein kinase Chk1 (Homo sapiens). Particulars: at 1 µM.
In experiment [18] the target is Serine/threonine-protein kinase Chk2 (Homo sapiens) (UniProt O96017). Particulars: at 0.1 µM.
Sequence of Serine/threonine-protein kinase Chk2 (Homo sapiens) (O96017 whole entry): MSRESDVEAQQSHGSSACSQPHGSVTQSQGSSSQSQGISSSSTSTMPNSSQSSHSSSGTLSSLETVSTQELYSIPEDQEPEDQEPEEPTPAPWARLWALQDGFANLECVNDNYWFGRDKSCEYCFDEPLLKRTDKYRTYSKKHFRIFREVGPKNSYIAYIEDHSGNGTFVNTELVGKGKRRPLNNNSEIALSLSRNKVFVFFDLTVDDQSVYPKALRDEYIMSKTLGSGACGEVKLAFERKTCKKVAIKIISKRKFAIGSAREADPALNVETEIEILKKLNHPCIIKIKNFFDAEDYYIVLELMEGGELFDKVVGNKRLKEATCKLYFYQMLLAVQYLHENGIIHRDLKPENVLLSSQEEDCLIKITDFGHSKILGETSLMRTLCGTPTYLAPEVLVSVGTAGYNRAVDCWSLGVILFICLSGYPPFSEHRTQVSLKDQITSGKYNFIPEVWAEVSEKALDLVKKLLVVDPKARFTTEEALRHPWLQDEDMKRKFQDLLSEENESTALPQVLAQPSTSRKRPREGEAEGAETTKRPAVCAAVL
Experiment [19] shares this target. Particulars: at 1 µM.
Experiment [20] deals with Death-associated protein kinase 1 (Homo sapiens) (UniProt P53355). Particulars: at 0.1 µM.
Sequence of Death-associated protein kinase 1 (Homo sapiens) (P53355 whole entry, looked up): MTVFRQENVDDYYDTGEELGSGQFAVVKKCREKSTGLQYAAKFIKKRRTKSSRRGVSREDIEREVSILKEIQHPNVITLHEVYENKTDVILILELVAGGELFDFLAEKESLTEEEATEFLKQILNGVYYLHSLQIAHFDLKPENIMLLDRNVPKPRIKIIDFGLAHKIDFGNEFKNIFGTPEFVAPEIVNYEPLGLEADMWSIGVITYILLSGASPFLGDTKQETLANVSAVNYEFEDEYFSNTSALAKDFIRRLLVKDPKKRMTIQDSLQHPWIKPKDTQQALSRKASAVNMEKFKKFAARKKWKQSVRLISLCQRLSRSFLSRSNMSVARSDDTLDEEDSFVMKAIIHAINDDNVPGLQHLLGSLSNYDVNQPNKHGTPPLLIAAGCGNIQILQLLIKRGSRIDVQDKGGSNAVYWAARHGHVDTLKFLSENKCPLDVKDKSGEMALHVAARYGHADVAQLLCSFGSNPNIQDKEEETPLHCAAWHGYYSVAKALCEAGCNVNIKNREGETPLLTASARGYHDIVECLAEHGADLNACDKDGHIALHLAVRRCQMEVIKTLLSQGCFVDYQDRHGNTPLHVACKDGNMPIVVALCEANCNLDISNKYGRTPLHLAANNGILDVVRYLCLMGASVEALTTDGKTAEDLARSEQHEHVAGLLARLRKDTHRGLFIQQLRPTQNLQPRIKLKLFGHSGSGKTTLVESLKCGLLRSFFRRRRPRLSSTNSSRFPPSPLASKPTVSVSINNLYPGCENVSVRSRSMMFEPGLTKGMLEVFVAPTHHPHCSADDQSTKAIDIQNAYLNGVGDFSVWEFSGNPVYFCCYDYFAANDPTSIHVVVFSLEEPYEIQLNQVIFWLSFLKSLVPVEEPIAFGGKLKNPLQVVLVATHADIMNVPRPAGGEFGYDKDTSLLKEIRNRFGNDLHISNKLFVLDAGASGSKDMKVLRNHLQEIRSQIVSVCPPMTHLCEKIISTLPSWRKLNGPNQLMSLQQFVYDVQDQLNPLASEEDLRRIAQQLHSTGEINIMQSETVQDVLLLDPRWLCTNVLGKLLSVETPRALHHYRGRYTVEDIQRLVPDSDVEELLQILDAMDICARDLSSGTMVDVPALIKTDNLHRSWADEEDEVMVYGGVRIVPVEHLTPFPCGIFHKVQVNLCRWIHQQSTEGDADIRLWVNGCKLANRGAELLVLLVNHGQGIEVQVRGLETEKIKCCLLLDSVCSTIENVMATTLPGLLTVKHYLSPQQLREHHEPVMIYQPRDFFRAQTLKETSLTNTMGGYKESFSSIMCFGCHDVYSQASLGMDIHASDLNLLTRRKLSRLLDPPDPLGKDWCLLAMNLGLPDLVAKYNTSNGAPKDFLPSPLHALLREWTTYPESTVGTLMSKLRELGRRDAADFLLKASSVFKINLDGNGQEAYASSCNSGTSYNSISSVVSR

Sequence of Calcium/calmodulin-dependent protein kinase type II subunit alpha (Homo sapiens) (Q9UQM7 whole entry): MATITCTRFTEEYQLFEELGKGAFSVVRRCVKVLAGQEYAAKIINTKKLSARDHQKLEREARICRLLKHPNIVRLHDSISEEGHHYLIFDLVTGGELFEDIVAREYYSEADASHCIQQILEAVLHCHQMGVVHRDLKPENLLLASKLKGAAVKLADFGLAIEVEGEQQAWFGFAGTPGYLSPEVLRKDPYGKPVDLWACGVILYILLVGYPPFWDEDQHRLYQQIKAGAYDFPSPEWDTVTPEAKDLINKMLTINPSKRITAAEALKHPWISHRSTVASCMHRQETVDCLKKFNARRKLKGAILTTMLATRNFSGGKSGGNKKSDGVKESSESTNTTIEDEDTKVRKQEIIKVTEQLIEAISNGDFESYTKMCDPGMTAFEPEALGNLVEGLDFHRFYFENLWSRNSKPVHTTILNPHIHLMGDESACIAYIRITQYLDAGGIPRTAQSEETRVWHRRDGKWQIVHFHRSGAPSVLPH
Sequence of 5'-AMP-activated protein kinase catalytic subunit alpha-2 (Homo sapiens) (P54646 whole entry, looked up): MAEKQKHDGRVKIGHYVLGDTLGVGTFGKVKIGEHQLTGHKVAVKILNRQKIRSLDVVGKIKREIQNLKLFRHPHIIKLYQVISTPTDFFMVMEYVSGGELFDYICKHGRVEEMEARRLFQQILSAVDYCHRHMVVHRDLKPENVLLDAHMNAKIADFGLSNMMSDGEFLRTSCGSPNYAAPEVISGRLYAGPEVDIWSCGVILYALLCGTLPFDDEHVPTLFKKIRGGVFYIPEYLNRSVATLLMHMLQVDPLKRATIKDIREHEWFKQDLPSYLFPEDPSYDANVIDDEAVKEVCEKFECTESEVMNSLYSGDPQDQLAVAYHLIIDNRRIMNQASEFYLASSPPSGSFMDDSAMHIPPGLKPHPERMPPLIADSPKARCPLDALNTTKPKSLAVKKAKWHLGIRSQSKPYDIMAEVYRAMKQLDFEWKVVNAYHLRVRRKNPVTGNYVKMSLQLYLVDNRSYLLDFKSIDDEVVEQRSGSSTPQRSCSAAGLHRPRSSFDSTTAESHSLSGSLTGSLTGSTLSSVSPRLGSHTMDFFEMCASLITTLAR
Sequence of Calcium/calmodulin-dependent protein kinase type 1D (Homo sapiens) (Q8IU85 whole entry, looked up): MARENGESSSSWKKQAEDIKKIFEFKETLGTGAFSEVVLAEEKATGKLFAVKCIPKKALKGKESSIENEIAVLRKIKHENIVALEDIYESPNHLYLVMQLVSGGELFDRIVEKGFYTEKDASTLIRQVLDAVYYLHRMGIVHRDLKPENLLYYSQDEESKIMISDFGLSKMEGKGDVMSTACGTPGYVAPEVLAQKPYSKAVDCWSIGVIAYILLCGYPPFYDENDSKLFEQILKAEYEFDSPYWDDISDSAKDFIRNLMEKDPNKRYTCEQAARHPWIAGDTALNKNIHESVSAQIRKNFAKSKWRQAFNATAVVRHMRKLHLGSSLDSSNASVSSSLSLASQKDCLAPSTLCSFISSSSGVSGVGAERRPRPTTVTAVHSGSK

As for `CN(C)CCOc1ccc(-c2cc(-c3ccc4c(c3)CCC4=NO)c(-c3ccncc3)o2)cc1`, the inhibition – broadly, the drop in the measured response relative to a control, in per cent – in experiment [1] was 0.01%; in experiment [2], 0.84%; in experiment [3], -0.24%; in experiment [4] it was -0.05%; in experiment [5], -0.95%; in experiment [6], -0.42%. Besides, the inhibition in [7] was 1.46%; in experiment [8], -0.88%; in experiment [9], 1.79%; in experiment [10], -1.08%; in experiment [11], 0.22%; in experiment [12] it was -0.38%. Moreover, the inhibition in experiment [13] was 2.18%; in experiment [14], -0.94%; in [15] it was 1.99%; in [16], -2.19%; in [17], -2.8%; in experiment [18], -1.13%. In addition, the results for the inhibition in [19] and in experiment [20] were -1.56% and -1.01%, respectively.
For `C#Cc1cccc(Nc2ncnc3ccc(OCCCCNCCS(C)(=O)=O)cc23)c1`, the inhibition in experiment [1] is 4.43%; in experiment [2], 4.55%; in experiment [3], 12.9%; in experiment [4] it was 1.77%; in [5], 7.62%; in experiment [6], 3.96%. In addition, the inhibition in experiment [7] is 10%; in experiment [8], -0.65%; in experiment [9] it was 0.48%; in experiment [10] it was 3.18%; in experiment [11], 3.33%; in experiment [12], 3%. The inhibition was 5.51% in experiment [13]; -0.65% in [14]; -2.02% in [15]; 1.45% in experiment [16]; 4.94% in experiment [17]; 2.64% in experiment [18]. Moreover, the results for the inhibition in experiment [19] and in experiment [20] were 7.73% and 3.32%, respectively.
With `CS(=O)(=O)CCNCc1ccc(-c2ccc3ncnc(Nc4ccc(OCc5ccccc5)c(Br)c4)c3c2)o1`, the inhibition is -0.88% in experiment [1]; -0.46% in experiment [2]; 0.63% in [3]; -1.34% in experiment [4]; 2.21% in experiment [5]; 1.54% in experiment [6]. The inhibition in [7] was 2.06%; in experiment [8] it was -1.35%; in [9], -0.82%; in experiment [10], 2.7%; in experiment [11], -1.77%; in [12] it was 2.65%. Further, the inhibition in experiment [13] was 3.02%; in experiment [14] it was -1.3%; in [15], -2.06%; in experiment [16], 0.41%; in [17], 1.92%; in experiment [18], 2.5%. Also, the results for the inhibition in experiment [19] and in [20] were 2.92% and 3.45%, respectively.
Regarding `COc1cc(C)c(N(C)C(=O)CN(C)C)cc1Nc1nc(Nc2cccc(F)c2C(N)=O)c2cc[nH]c2n1`, the inhibition in [1] was 3.07%; in experiment [2] it was 0.7%; in [3], 4.1%; in experiment [4], 0.88%; in [5], -0.02%; in experiment [6] it was 0.05%. Further, the inhibition in [7] stood at 0.83%; in [8], 1.27%; in experiment [9] it was 2.67%; in experiment [10] it was 3.48%; in [11], 4.38%; in experiment [12], 3.09%. Also, the inhibition in experiment [13] was 3.38%; in experiment [14], 1.4%; in [15], 4.78%; in experiment [16], -4.87%; in experiment [17], -0.94%; in experiment [18], 2.55%. Also, the values for the inhibition in [19] and in experiment [20] were 8.44% and 0.19%, respectively.
Regarding `C[C@@H](Oc1cc(-n2cnc3ccc(OC4CCN(C)CC4)cc32)sc1C(N)=O)c1ccccc1Cl`, the inhibition in [1] amounted to 9.02%; in experiment [2] it was 22%; in experiment [3], 66.8%; in experiment [4], 27.6%; in experiment [5], 58%; in [6] it was 37.9%. The inhibition in experiment [7] was 70.8%; in [8] it was -0.95%; in experiment [9] it was 3.84%; in experiment [10], 2.57%; in experiment [11], 14.4%; in [12], 10.2%. Also, the inhibition in experiment [13] is 44.3%; in [14], -2.92%; in experiment [15], 2.05%; in experiment [16] it was 0.96%; in experiment [17], 7.85%; in [18], 3.23%. For the same molecule, the inhibition in [19] amounted to 5.06%; in experiment [20], 3.53%.
